PubChem BioAssay (NCI)
This is part of a sample that, as a whole, favours compounds with a hit. Of some 79,000 tested, about 15% had one in any assay. Calls of active or inactive are those of the source. No stated cut-off is given here; in the data, active means growth inhibition above about 70%; inactive means the rest.

How the values were obtained:
[1] = NCI Yeast Anticancer Drug Screen. Data for the rad52 strain (AID 147);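 further: 0% = growth of vehicle-treated control cultures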; conditions: S. cerevisiae rad52 mutant growth inhibition, hits give high values
Procedure, shortened: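 Compounds are applied to a genetically defined yeast strain lacking normal DNA damage repair, and inhibition of growth is expressed relative to cultures given vehicle only.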

[2] = NCI Yeast Anticancer Drug Screen. Data for the wt1 strain (AID 149);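 further: 0% = growth of vehicle-treated wt1 cultures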; conditions: S. cerevisiae wt1 strain (SPY 50644) growth inhibition, hits give high values
Procedure, shortened: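 The wt1 strain was treated with compounds, and growth was compared with vehicle-treated cultures to give inhibition.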

[3] = NCI Yeast Anticancer Drug Screen. Data for the rad50 strain (AID 155);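 further: 0% = growth of vehicle-only cultures of the same strain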; conditions: S. cerevisiae rad50 strain growth inhibition, hits give high values
Procedure, shortened: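 Cells are treated with compound, grown, and their growth is then scored against vehicle-only cultures of the same repair-deficient yeast strain.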

[4] = NCI Yeast Anticancer Drug Screen. Data for the mec2-1 strain (AID 157); conditions: S. cerevisiae mec2-1 strain, hits give high values
Procedure, shortened: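 Strain: mec2-1 (DNA repair/cell cycle alteration). Compound exposure, then growth measured; inhibition expressed relative to vehicle.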

[5] = NCI Yeast Anticancer Drug Screen. Data for the rad14 strain (AID 159);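 further: 0% = growth of vehicle-treated control cultures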; conditions: S. cerevisiae rad14 strain growth inhibition, hits give high values
Procedure, shortened: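 Readout: yeast growth inhibition, referenced to vehicle-only cultures. Strain bears a defined alteration in DNA damage repair.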

[6] = NCI Yeast Anticancer Drug Screen. Data for the sgs1 mgt1 strain (AID 161);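 further: 0% = growth of cultures given vehicle only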; conditions: S. cerevisiae sgs1 mgt1 strain, hits give high values
Procedure, shortened: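 Test agents were incubated with a DNA-repair-mutant yeast strain. Growth was then read and compared against vehicle-treated controls.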

[7] = NCI Yeast Anticancer Drug Screen. Data for the CLN2oe strain (AID 163);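 further: 0% = growth of vehicle-only control cultures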; conditions: S. cerevisiae CLN2oe strain, hits give high values
Procedure, shortened: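 Growth of a genetically modified yeast strain is measured after compound exposure and compared with cultures given vehicle alone.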

[8] = NCI Yeast Anticancer Drug Screen. Data for the cln2 rad14 strain (AID 165);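 further: 0% = growth equal to vehicle treated cultures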; conditions: S. cerevisiae cln2 rad14 strain, hits give high values
Procedure, shortened: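 Compounds are applied to the cln2 rad14 yeast strain, and growth is then compared with that of vehicle-treated cultures to give inhibition.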

[9] = NCI Yeast Anticancer Drug Screen. Data for the bub3 strain (AID 167); conditions: S. cerevisiae bub3 mutant strain, hits give high values
Procedure, shortened: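 Part of a panel of yeast mutants defective in DNA damage repair or cell cycle regulation. Each strain is grown with compound, and inhibition is calculated relative to solvent-treated cultures.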

[10] = NCI Yeast Anticancer Drug Screen. Data for the wt2 strain (AID 169);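 further: 0% = growth of vehicle-treated yeast cultures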; conditions: S. cerevisiae wt2 strain growth inhibition, hits give high values
Procedure, shortened: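 This strain belongs to a panel of yeast strains with defined genetic alterations in DNA damage repair or cell cycle control. Compounds are applied, and growth inhibition is measured against vehicle-treated cultures.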

[11] = NCI Yeast Anticancer Drug Screen. Data for the mlh1 strain (AID 171);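 further: 0% = growth of vehicle-treated control cultures of the same strain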; conditions: S. cerevisiae mlh1 strain growth inhibition, hits give high values
Procedure, shortened: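 Growth of the mutant yeast strain after compound exposure, expressed as inhibition relative to vehicle-only controls.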

[12] = NCI Yeast Anticancer Drug Screen. Data for the sgs1 strain (AID 173);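 further: 0% = growth of vehicle-only control cultures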; conditions: S. cerevisiae sgs1 mutant, hits give high values
Procedure, shortened: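 Growth of a yeast strain bearing a defined genetic alteration is measured after compound treatment. Inhibition is expressed relative to vehicle-only controls.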

[13] = NCI Yeast Anticancer Drug Screen. Data for the mlh1 rad18 strain (AID 175); conditions: S. cerevisiae mlh1 rad18 strain growth inhibition, hits give high values
Procedure, shortened: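 Read-out is yeast growth inhibition, calculated against vehicle-only controls. The compound was applied to a strain engineered with DNA damage repair alterations.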

[14] = NCI Yeast Anticancer Drug Screen. Data for the rad18 strain (AID 177); conditions: S. cerevisiae rad18 mutant growth inhibition, hits give high values
Procedure, shortened: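 Growth of the mutant yeast strain after compound exposure, normalised to vehicle-only cultures.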

[15] = at 5.0 µM (retest, dose inferred, filed as 0.5)
[16] = at 50.0 µM (retest, dose inferred, filed as 5.0)

Measured: growth inhibition

CCCCC(=O)c1c(O)nc2sccn2c1=O
inactive: [1]; at 1.2 µM 8% | [1]; at 3.7 µM 18% | [1]; at 11.0 µM 64% | [2]; at 1.2 µM 25% | [2]; at 3.7 µM 29% | [2]; at 11.0 µM 52% | [3]; at 1.2 µM 14% | [3]; at 3.7 µM 31% | [3]; [15] 30% | [4]; at 1.2 µM 22% | [4]; at 3.7 µM 17% | [4]; [15] 10% | [5]; at 1.2 µM 22% | [5]; at 3.7 µM 68% | [6]; [15] 5% | [6]; [16] 28% | [7]; at 1.2 µM 9% | [7]; at 3.7 µM 5% | [7]; at 11.0 µM 26% | [8]; [15] 22% | [8]; [16] 37% | [8]; at 50.0 µM 53% | [9]; at 1.2 µM 6% | [9]; at 3.7 µM 11% | [9]; [15] 47% | [9]; at 11.0 µM 62% | [10]; at 1.2 µM 7% | [10]; at 3.7 µM 19% | [11]; at 1.2 µM 27% | [12]; at 1.2 µM 33% | [12]; at 3.7 µM 55% | [13]; [15] 63% | [14]; at 1.2 µM 17% | [14]; at 3.7 µM 20%
active: [1]; at 33.0 µM 96% | [1]; at 100.0 µM 98% | [2]; at 33.0 µM 94% | [2]; at 100.0 µM 98% | [3]; at 11.0 µM 82% | [3]; at 33.0 µM 97% | [3]; [16] 85% | [3]; at 50.0 µM 85.4% | [3]; at 100.0 µM 98% | [4]; at 11.0 µM 82% | [4]; at 33.0 µM 97% | [4]; [16] 88% | [4]; at 50.0 µM 85.3% | [4]; at 100.0 µM 98% | [5]; at 11.0 µM 98% | [5]; at 33.0 µM 98% | [5]; at 100.0 µM 98% | [6]; at 50.0 µM 89.2% | [7]; at 33.0 µM 78% | [7]; at 100.0 µM 89% | [9]; at 33.0 µM 94% | [9]; [16] 92% | [9]; at 50.0 µM 87.2% | [9]; at 100.0 µM 96% | [10]; at 11.0 µM 86% | [10]; at 33.0 µM 98% | [10]; at 100.0 µM 99% | [11]; at 3.7 µM 74% | [11]; at 11.0 µM 95% | [11]; at 33.0 µM 97% | [11]; at 100.0 µM 98% | [12]; at 11.0 µM 92% | [12]; at 33.0 µM 97% | [12]; at 100.0 µM 98% | [13]; [16] 95% | [13]; at 50.0 µM 83.4% | [14]; at 11.0 µM 72% | [14]; at 33.0 µM 95% | [14]; at 100.0 µM 97%
